# Assay results reported in PubChem BioAssay AID504800 (The Scripps Research Institute Molecular Screening Center, 2011).
# The list shows a part of the results. A number with no mark means an inactive call. Calls of active or inactive are those of the source.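 The calls were made as follows: active = mean activation over replicate wells exceeds the adjusted hit threshold taken from the earlier primary screen (cut at about 20% in these data); inactive = the rest.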
# Target: cAMP-dependent protein kinase type I-alpha regulatory subunit (Bos taurus) (UniProt P00514)
# Experiment: activators of PKA-R1A holoenzyme, confirmation, biochemical, fluorescence polarization, Cy5-IP20, triplicate (AID 504800);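 also: 0% = holoenzyme mix with DMSO only and 100% = cGMP-activated control wells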
# Conditions: PKA-R1A holoenzyme dissociation, at 11.4 µM, stronger effect = higher value
# Sequence of cAMP-dependent protein kinase type I-alpha regulatory subunit (Bos taurus) (P00514 whole entry, looked up): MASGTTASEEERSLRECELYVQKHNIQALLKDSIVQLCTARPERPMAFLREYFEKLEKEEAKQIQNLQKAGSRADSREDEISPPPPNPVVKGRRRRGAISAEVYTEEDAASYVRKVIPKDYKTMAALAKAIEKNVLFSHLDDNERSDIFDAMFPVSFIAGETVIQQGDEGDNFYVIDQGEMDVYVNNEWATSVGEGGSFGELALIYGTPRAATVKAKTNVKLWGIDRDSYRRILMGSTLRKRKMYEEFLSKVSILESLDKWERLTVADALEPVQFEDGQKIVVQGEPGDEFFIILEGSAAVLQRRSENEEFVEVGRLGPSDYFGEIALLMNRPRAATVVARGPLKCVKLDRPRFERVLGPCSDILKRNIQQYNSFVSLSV
row,SMILES,activation
1,CCC(Oc1ccccc1C)C(=O)Nc1ccc(S(=O)(=O)Nc2cc(C)on2)cc1 (stereo not given),2.1%
2,Cc1ccc2nc3c(cc(C(=O)NCCc4ccccc4)c(=N)n3CC3CCCO3)c(=O)n2c1 (stereo not given),4.46%
3,CCCC(=O)Nc1ncnc2c1ncn2[C@@H]1O[C@@H]2OP(=O)(O)OC[C@H]2[C@H]1OC(=O)CCC,43.8% (active)
4,CCOc1cc(C(=O)Nc2c(C)ccc3nsnc23)cc(OCC)c1OCC,-1.31%
5,O=C(Nc1ccc2c(c1)[C@@H]1C[C@@H](CC(=O)N3CCCCC3)O[C@@H](CO)[C@@H]1O2)NC1CCCCC1,4.17%
6,N#Cc1ccccc1CN1C(=O)S/C(=C/c2cccn2-c2cccc(C(=O)O)c2)C1=O,26.8% (active)
7,COc1ccc(NC(=O)c2ccc(C#CC(C)(C)O)cc2)cc1,-0.53%
8,CN(C(=O)CSc1nnc(Nc2ccccc2)s1)C1CCS(=O)(=O)C1 (stereo not given),1.24%
9,COc1ccc(CNc2nnnn2C)cc1,6.31%
10,COc1ccccc1N1CC(C(=O)Nc2nnc(SCC(=O)NC(C)C)s2)CC1=O (stereo not given),-1.21%
